RGS12 GoLoco inh: blocks human Gai1 binding to RGS12 GoLoco peptide, red readout; P63096; Gai1:RGS12 GoLoco peptide FP, rhodamine, 10 min; Potency, µM (highest dose often 61.6 µM), for inactives: at the top dose activity, negative = inhibition, actives largely listed as inhibitors; hit rate 0.44% among 230,000; AID 880; active = well fitted inhibition curve with a large enough effect, not every such curve was filed as active; inactive = no such curve, though single readings can be large or run the other way; note: potency is the fitted concentration of half-maximal effect; nearly all actives have a fitted effect of over 30% in size
JMJD2E inh: inhibitors of human JMJD2E histone demethylase. B2RXH2. JMJD2E catalytic domain, FDH-coupled NADH fluorescence (FDH is formaldehyde dehydrogenase). hit rate 1.6% among 230,000. Potency, µM (top dose mostly 57.1 µM), for inactives: top-dose activity change, negative = inhibition, usual class: inhibitors;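 note: potency is the fitted concentration of half-maximal effect; 0% = wells with enzyme and -100% = buffer wells without enzyme; nearly all actives have a fitted effect of over 50% in size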
FBPA coupling cs: coupling enzyme interference in Giardia aldolase counter-screen; coupling enzyme system counterscreen, AmpLite Red fluorescence; activity change, negative = inhibition, % at 58.2 µM, hits read low; hit rate 0.67% among 290,000; in the data active = activity change below about -30%
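First, compound is pin-transferred into glyceraldehyde-3-phosphate coupling-enzyme reagent at 57.5 uM final and held 10 min at RT. Next, substrate, coupling system and AmpLite Red are added. After 20 min RT, fluorescence (525/598 nm) is read.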
ALDH1A1 block: blocks purified human ALDH1A1 activity | hit rate 7.3% among 220,000 | Potency, µM (highest dose often 75.3 µM), for inactives: at the top dose activity, negative = inhibition, hits mostly inhibitors | Purified ALDH1A1, NADH fluorescence, propionaldehyde substrate | AID 1030;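 note: potency is the fitted concentration of half-maximal effect; plate controls were no enzyme wells and a reference inhibitor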
Target sequence (P00352 whole entry, looked up): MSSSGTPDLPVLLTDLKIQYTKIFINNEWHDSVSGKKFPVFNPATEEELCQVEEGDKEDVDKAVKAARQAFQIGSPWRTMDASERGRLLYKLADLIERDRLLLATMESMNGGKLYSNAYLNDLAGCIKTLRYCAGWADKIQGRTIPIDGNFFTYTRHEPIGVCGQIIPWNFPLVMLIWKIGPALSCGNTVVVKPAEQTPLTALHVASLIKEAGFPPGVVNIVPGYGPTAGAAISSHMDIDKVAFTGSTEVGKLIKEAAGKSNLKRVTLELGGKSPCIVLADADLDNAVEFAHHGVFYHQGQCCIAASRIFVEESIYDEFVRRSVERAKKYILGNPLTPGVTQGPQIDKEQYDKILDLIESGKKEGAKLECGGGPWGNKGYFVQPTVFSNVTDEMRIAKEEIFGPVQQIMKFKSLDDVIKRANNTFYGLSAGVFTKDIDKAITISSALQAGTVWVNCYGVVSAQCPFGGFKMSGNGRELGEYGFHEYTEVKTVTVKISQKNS
NPSR antagonist: neuropeptide S receptor (human) antagonism, cAMP; Q6W5P4; CHO-NPSR cells, cAMP TR-FRET, antagonist mode; Potency, µM (doses to about 38.3 µM), for inactives: top-dose activity change, negative = inhibition, hits mostly inhibitors; hit rate 1% among 220,000; active = well fitted curve in the direction sought with a large enough effect; inconclusive = small, poorly fitted or top-dose-only effect, or another doubt; inactive = no such curve, though single readings can be large; an effect the other way counts as inactive or inconclusive; note: potency is the fitted concentration of half-maximal effect; nearly all actives have a fitted effect of over 50% in size
Sfp PPTase inh: blocks B. subtilis Sfp PPTase activity; Q9F4F7; Biochemical Sfp PPTase activity, qHTS; Potency, µM, for inactives: largest response in the series, negative = inhibition, usual class: inhibitors; hit rate 3.5% among 310,000; active = well fitted curve in the direction sought with a large enough effect; inconclusive = small, poorly fitted or top-dose-only effect, or another doubt; inactive = no such curve, though single readings can be large; an effect the other way counts as inactive or inconclusive;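 note: the enzyme is Sfp with the accession as filed and its product quenches rhodamine fluorescence; potency is the fitted concentration of half-maximal effect; 0% = enzyme reaction without inhibitor and -100% = no enzyme wells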
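Fluorescence-quenching assay with 15 nM Sfp, 5 uM rhodamine-CoA and 12.5 uM BHQ-2-labelled ybbR peptide in pH 7.6 Hepes/MgCl2 buffer. Enzyme was pre-incubated with compound for 15 min at room temperature. Rate was taken from the 30-min fluorescence change (525/598 nm).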
* hit, by the source's call; ? = inconclusive; / = no result given; ! = a repeat was not active; [ ] = another dose, or the depositor's remark. The list is not random: actives were taken first. Their share in the collection is about 8.5%. Unless noted, calls come from the whole dose curve; as a rule, active = well fitted inhibition curve with a large enough effect (not every such curve was filed as active); inconclusive = small, poorly fitted or top-dose-only effect, or another doubt; inactive = no such curve, though single readings can be large or run the other way. Unless noted, % is set by controls: 0 for no effect and ±100 for the full control effect.

SMILES | RGS12 GoLoco inh | JMJD2E inh | FBPA coupling cs | ALDH1A1 block | NPSR antagonist | Sfp PPTase inh
Cc1ccc(Nc2c(-c3ccc(C)o3)nc3cnccn23)cc1 | -13.3% | ? | 0.9 | ? | -19.6%[46.1 µM] | 10µM*
CCOCC(=O)Nc1nc2ccc(S(C)(=O)=O)cc2s1 | -2.9% | 6.8% | 2.1 | 17.8µM* | -11.0%[46.1 µM] | ?
O=C(COc1ccccc1[N+](=O)[O-])NNC(=O)Nc1cccc2ccccc12 | 5.2% | ? | -16.1 | ? | -0.9% | ?
Cn1c(=O)c2[nH]c(=O)cnc2n(C)c1=S | 28.6% | ? | -1.1 | 20µM* | 26.0% | 17.8µM*
CCc1cccc(N(CC(=O)NC2CCCCC2)C(=O)c2csnn2)c1 | / | / | 2.8 | / | / | 16.9%
COC(=O)[C@H](C)[C@H](CC(C)C)NC(=O)[C@H](C)[C@H](CC(C)C)NC(=O)c1ccccn1 | / | / | 0.3 | / | / | 15.6%
Cc1ccc2[nH]c(=O)c(CN(CC3CCCO3)C(=S)Nc3ccccc3)cc2c1 (stereo not given) | -10.5% | ? | 0.2 | 14.1µM* | -36.8% | -7.2%
COc1ccc(NC(=O)CN(C)C(=O)c2ccc3c(c2)S(=O)(=O)N=C2CCCCCN23)cc1 | / | / | / | / | / | 18.8%
CCOc1ccc2nc(NC(=O)CSC3=NCCS3)sc2c1 | 6.1% | -1.5% | 1.5 | 25.1µM* | -16.4%[46.1 µM] | 0.6%
CCOC(=O)COc1ccc(C2CC(C)=NN2c2ccccc2)cc1 (stereo not given) | 12.5% | -28.2% | -0.8 | ? | -15.4% | 3.4%
CCn1c(SCC(=O)c2ccccc2)nc2sc3c(c2c1=O)CCN(C)C3 | 27.9% | ? | -2.4 | / | -29.6% | 50.1µM*
COc1ccc2c(c1)O[C@H](c1ccc3c(c1)OCO3)[C@@H](OC(=O)Nc1ccc(OC(F)F)cc1)C2=O | -4.6% | -0.6% | -6.4 | 6.3% | / | -5.4%
CCC(c1nnnn1Cc1cccs1)N1CCN(C(=O)c2ccco2)CC1 (stereo not given) | -3.8% | 0.1% | 0.2 | ? | 3.2% | 13.7%
Cc1ccc2nc(C)c3c(c2c1)N(c1ccc(F)cc1)CC3 | 6.8% | ? | -0.4 | / | -28.1% | -2.5%
COc1cc(OC)cc(C(=O)Nc2nnc(Cc3ccc(OC)c(OC)c3)s2)c1 | 3.6% | -24.6% | 6.7 | 3.9% | -10.5% | 10.5%
O=c1c(-c2ccc(Cl)cc2)nc2cnc(N3CCNCC3)nc2n1Cc1ccc(F)cc1 | 7.1% | / | -0.2 | ? | / | 44.7µM*
COC(=O)c1c(C(=O)OC)c2ccccn2c1C(=O)c1ccccc1 | / | / | -2.4 | / | / | 10.9%
CCOc1ccc(NS(=O)(=O)c2ccc3[nH]c(=O)cc(C(=O)O)c3c2)cc1 | 10.3% | -5.6% | 0.5 | 2.5% | 6.8% | 19.4%
O=S(=O)(Cc1ccccc1)/C1=C(\N2CCOCC2)CCCCCC1 | -5.3% | 0.1% | 3.1 | 12.6µM* | 10.2%[46.1 µM] | 10.7%
COc1ccc(S(N)(=O)=O)cc1C(=O)OCCCOc1ccc(F)cc1 | / | / | -0.4 | / | / | 0.2%
C[C@H]1Cc2c(-c3ccccc3)nc3c(c2CO1)CN(C(=O)c1cc(I)ccc1F)CC3 | 2.1%[14.2 µM] | 0.9%[11.4 µM] | 2.1 | 18.1%[13.5 µM] | / | 7.4%
O=C1C=C[C@@H](O)[C@H]2[C@@H]3C(=O)N(c4cccc(Oc5ccccc5)c4)C(=O)[C@@H]3CC[C@H]12 | / | / | -2.6 | -11.7%[13.5 µM] | / | -7.0%
CCOC(=O)C(C)CC(C)C(=O)N1CCOCCOCCN(C(=O)C(C)CC(C)C(=O)OCC)CCOCC1 (stereo not given) | -2.6% | 1.2% | 1.9 | -5.2% | -6.8%[46.1 µM] | 15.8%
Cc1ccc(C(=O)CC2(O)C(=O)N(CCc3ccccc3)c3ccc(Br)cc32)o1 (stereo not given) | 1.0% | -4.4% | -4.8 | ? | -29.7%[46.1 µM] | 7.94µM*
Cc1onc(-c2ccccc2Cl)c1C(=O)NNC(=O)c1ccccc1F | / | / | 0.3 | / | / | 11.6%
SMILES | RGS12 GoLoco inh | JMJD2E inh | FBPA coupling cs | ALDH1A1 block | NPSR antagonist | Sfp PPTase inh
CN(C)c1ccc(C(=S)N2CCN(c3ccc([N+](=O)[O-])cc3)CC2)cc1 | 20µM* | -5.4% | -30.0* | 1µM* | 14.5% | 3.55µM*
COC(=O)c1cc(S(=O)(=O)N2c3ccccc3CC2C)cn1C (stereo not given) | / | / | / | / | / | 1.4%
COc1ccc(S(=O)(=O)N2CCSC2c2ccccc2)cc1 (stereo not given) | -5.7% | ? | -0.6 | 25.1µM* | -9.6%[46.1 µM] | 3.2%
Cc1ccc(NNC(=O)c2c(C)noc2C)cc1Cl | 13.6% | -29.4% | -0.4 | 28.2µM* | -1.7% | -9.6%
Oc1ccccc1N=Cc1c(O)ccc2ccccc12 | 26.0% | 25.1µM* | -27.3 | ? | 1.1% | -0.7%
COc1ccc(NC(=O)CCC(=O)NCc2ccco2)c([N+](=O)[O-])c1 | / | / | -1.0 | / | / | 13.1%
COc1ccc(OC)c(NC(=O)CSc2nnc(CNC(=O)c3cccs3)o2)c1 | / | / | / | / | / | 14.0%
Cc1nnc(N2CCC(C(=O)N3CCCCCC3)CC2)c2nn(-c3ccc(Cl)cc3)c(C)c12 | / | / | / | / | / | 3.3%
O=C(O)CN(CCN(CC(=O)O)CC(=O)O)CCN(CC(=O)O)CC(=O)O | -4.7% | 6.31µM*! | 1.7 | 8.9% | -22.1%[46.1 µM] | 23.2%
CC(C)CNc1nc(C#N)nc(Nc2ccccc2)n1 | / | / | 0.7 | / | / | /
CCOC(=O)C1=C(CC)Nc2ccccc2N=C1NC(=O)c1ccc(S(=O)(=O)N2CCOCC2)cc1 | 15.0% | -18.2% | -0.6 | 14.1µM* | -28.1% | 13.2%
CN(C)S(=O)(=O)c1cccc(NC(=S)Nc2cc(Cl)cc(Cl)c2)c1 | 3.0% | -8.0% | 0.2 | ? | ? | 50.1µM*
CCn1c(SCC(=O)N/N=C(\C)c2ccncc2)nnc1-c1ccccc1 | 8.4% | ? | -1.0 | 1.3% | -4.2% | -6.5%
CC(=O)n1cc([C@@H]2C=C(C(=O)Nc3ccccc3)O[C@H](OCCCCO)C2)c2ccccc21 | 2.5% | -9.8% | -0.2 | 12.6µM* | 32.0% | -7.7%
Cn1c(=O)[nH]c(=O)c2c1nc(SCCC(=O)O)n2Cc1cccc(Br)c1 | / | / | 2.9 | / | / | -5.1%
CN(NC(=O)c1ccccc1)c1ncc(C(F)(F)F)cc1Cl | 7.9% | -6.6% | 0.1 | -3.0% | -0.6% | 7.5%
CC1CCCCN1C(=S)NCc1ccco1 (stereo not given) | 6.2% | -1.6% | 4.1 | -3.6% | 4.7% | 14.1%
O=C(NCc1n[nH]c(=S)n1-c1ccc(Br)cc1)c1ccc(S(=O)(=O)N2CCCC2)cc1 | 4.9% | 5.3% | 1.9 | ? | 5.3% | -1.2%
COc1ccccc1N1CCN(CCC(=O)Nc2cccc(Cl)c2)CC1 | / | / | 0.6 | / | / | 0.2%

From PubChem
